Source: PubChem (several laboratories)
This is a sample that favours compounds with a hit; in the whole collection about 32% have one here.
PostGolgi ctrl: growth inhibition of yeast control strain, primary screen, counter-screen for post-Golgi transport modulator project. efflux-deficient yeast background strain, growth absorbance A615, 16 h. inhibition, % at 10 µM. 98,000 compounds, 5% hits. AID 738, 2007
CYP2C9 inh: blockers of cytochrome P450 2C9 activity – biochemical, luminescence, ADME assay, primary screen. P11712. CYP2C9 Supersomes, luciferin-H conversion. inhibition, % at 5 µM. 96,000 compounds, 20% hits. AID 777, 2007;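 active = blocking of liver enzyme CYP2C9 beyond about 50% at 5 µM, limit read from the data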
Target sequence (P11712 whole entry, looked up): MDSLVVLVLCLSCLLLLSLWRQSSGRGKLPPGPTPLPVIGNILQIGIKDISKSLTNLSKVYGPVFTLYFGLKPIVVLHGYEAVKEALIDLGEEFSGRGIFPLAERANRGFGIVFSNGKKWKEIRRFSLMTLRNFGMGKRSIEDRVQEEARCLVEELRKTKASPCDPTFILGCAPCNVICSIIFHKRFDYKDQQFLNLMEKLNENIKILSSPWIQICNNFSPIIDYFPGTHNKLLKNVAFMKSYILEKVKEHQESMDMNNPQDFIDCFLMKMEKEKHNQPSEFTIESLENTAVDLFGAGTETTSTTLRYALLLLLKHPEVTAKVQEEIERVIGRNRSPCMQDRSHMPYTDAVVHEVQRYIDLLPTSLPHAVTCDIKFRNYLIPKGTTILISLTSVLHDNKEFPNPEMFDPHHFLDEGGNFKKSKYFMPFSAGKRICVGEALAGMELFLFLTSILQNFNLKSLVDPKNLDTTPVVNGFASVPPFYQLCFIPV
CYP2C9 activ: human CYP2C9 activators, primary screen, biochemical, luminescence. recombinant CYP2C9, luciferin-H conversion; stronger effect = higher value; factor 1 = untreated enzyme, 0 = blocked. 96,000 compounds, 1.4% hits. Cytochrome P450 2C9 (Homo sapiens), P11712. activation factor at 5 µM;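 active = activation factor of 2 or more for CYP2C9 at a 5 µM dose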;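 also: 0 = sulfaphenazole-blocked wells and 1 = vehicle-only wells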
PostGolgi yeast: phenotypic screen on post-Golgi transport, primary screen | inhibition, % at 10 µM | 98,000 compounds, 0.9% hits | post-Golgi transport phenotypic cell assay | AID 739, 2007;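 also: yeast cells grown in 1536-well plates; yeast grown about 18 h at 30C before absorbance read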
CYP2C19 inh: blockers of cytochrome P450 2C19 activity – biochemical, luminescence, ADME assay, primary screen. CYP2C19 Supersomes, luciferin-H EGE luminescence, 30 min. inhibition, % at 5 µM. 96,000 compounds, 21% hits. AID 778, 2007;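 active = CYP2C19 inhibition above a set limit at 5 µM in the primary screen, cut at about 50% in these data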;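 also: plate controls were negative control wells for no effect and 2.5 mM tranylcypromine positive control for full effect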
CYP2C19 activ: human CYP2C19 activators, primary screen, biochemical, luminescence; recombinant CYP2C19, luciferin-H EGE luminescence; stronger effect = higher value; 0 = fully inhibited enzyme, 1 = untreated enzyme; activation factor at 5 µM; 96,000 tested, under 10 active; Cytochrome P450 2C19 (Homo sapiens), P33261;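 active = activation factor of at least 2 at 5 µM in the primary screen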;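 also: 0 = wells with 2.5 mM tranylcypromine and 1 = vehicle-only wells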
Active calls of the source: *. Rule as the data show it, unless noted: active = inhibition above about 30%; inactive = the rest.

SMILES | PostGolgi ctrl | CYP2C9 inh | CYP2C9 activ | PostGolgi yeast | CYP2C19 inh | CYP2C19 activ
CC1=C(C(=O)Nc2ccc([N+](=O)[O-])cc2)C(c2cccc(C(F)(F)F)c2)NC(=S)N1c1ccccc1 (stereo not given) | 21 | 89* | 0.1 | 1 | 15 | 0.9
O=C(c1ccccc1F)N1CCN(S(=O)(=O)c2ccc3c(c2)OCCO3)CC1 | 5 | 49 | 0.5 | 1 | 93* | 0.1
CCn1c(N2CCN(C(=O)C34CC5CC(CC(C5)C3)C4)CC2)nc2ccccc21 | 19 | 23 | 0.8 | 16 | 42 | 0.6
N=c1ccn(Cc2cccc(Cl)c2)cc1 | -1 | -4 | 1 | -8 | -6 | 1.1
CCOc1ccc(-c2noc(CCC(=O)NC)n2)cc1OCC | -7 | -17 | 1.2 | 1 | -6 | 1.1
Cc1c(NC(=O)c2cc(=O)[nH]c(=O)[nH]2)c(=O)n(-c2ccccc2)n1C | 11 | -18 | 1.2 | 3 | -10 | 1.1
Cn1c(Cl)c(C(=O)Nc2ccc(Cl)cc2)c2ccccc21 | -5 | -2 | 1 | -1 | 20 | 0.8
Cc1ccc(Cl)cc1NC(=O)COC(=O)C12CC3CC(CC(C3)C1)C2 | 36* | 22 | 0.8 | 12 | 2 | 1
CC1(C)Cc2c(sc3nc4n(c(=O)c23)CCC4)CO1 | 8 | -7 | 1.1 | 0 | -4 | 1
CCn1ccc(C(=O)Nc2ccc(S(=O)(=O)Nc3ccccc3OC)cc2)n1 | 1 | 82* | 0.2 | 4 | 81* | 0.2
Nc1nc(-c2ccccc2)cc(-c2ccccc2O)n1 | 35* | 0 | 1 | 54* | 6 | 0.9
CNC(=O)c1ccsc1NC(=O)c1ccc(Cl)s1 | 24 | 68* | 0.3 | -2 | 77* | 0.2
Cc1cc(S(=O)(=O)Nc2c(C)ccc3nsnc23)ccc1F | 15 | 51* | 0.5 | 27 | 84* | 0.2
CCCCn1c(SCC(=O)NCCOC)nc2ccc(N3CCOCC3)cc2c1=O | 5 | 43 | 0.6 | 8 | 39 | 0.6
Cc1ccccc1-n1nnnc1SCC(=O)Nc1ccc(S(=O)(=O)N2CCCC2)cc1 | 15 | -2 | 1 | 4 | -18 | 1.2
COc1ccc(OCCNS(=O)(=O)c2ccccc2)cc1 | -4 | 82* | 0.2 | 6 | 86* | 0.1
Cc1cc(O)c(NC(=S)NC(=O)c2ccc(-c3ccc(Cl)cc3)o2)cc1C | 12 | -8 | 1.1 | -2 | -5 | 1
Cc1cc(NC(=O)CSc2nnc(C(C)N(C)C)n2Cc2ccccc2)no1 (stereo not given) | 5 | 5 | 0.9 | -5 | 6 | 0.9
CCCOC(=O)c1ccc(NC(=O)CSC2=Nc3ccccc3C3CC=NN23)cc1 (stereo not given) | 19 | 80* | 0.2 | -15 | 52* | 0.5
C=CCOc1c(Cl)cc(CNc2ccc(N(C)C)cc2)cc1OC | 0 | 72* | 0.3 | 2 | 96* | 0
COc1ccc(N2C(=O)CCC(C(=O)N3CCCCCC3)C2c2ccc(OC)c(OC)c2)cc1 (stereo not given) | 14 | -6 | 1.1 | 11 | -6 | 1.1
COCCN1C=C(C(=O)OC)C(c2ccccc2C(F)(F)F)C(C(=O)OC)=C1 | 16 | 49 | 0.5 | -19 | 40 | 0.6
O=C(CSCc1ccccc1Cl)N1CCN(c2ccccn2)CC1 | 20 | 85* | 0.2 | 3 | 87* | 0.1
CCc1nnc(NC(=O)CSc2nc3ccccc3o2)s1 | 10 | 59* | 0.4 | -6 | 2 | 1
O=C1C2C(C(=O)N1/N=C/c1cc(Br)cc([N+](=O)[O-])c1O)C1C=CC2C12CC2 (stereo not given) | 21 | 8 | 0.9 | -2 | 24 | 0.8
CS(=O)(=O)N(Cc1ccc(Cl)cc1)c1ccc(C(=O)Nc2cccnc2)cc1 | 11 | 84* | 0.2 | 9 | 95* | 0
COc1ccc(-c2nnn(CC(=O)NCc3cccs3)n2)cc1OC | 8 | 3 | 1 | -1 | 27 | 0.7
